Source: the supplement of paper PMC8728848
The entries come from a sample that favours the strongest signals as a whole.

Experiments:
Assay in all cases: glycan array binding signal (z-score within array); higher = stronger binding
Settings in all cases: glycan notation: IUPAC condensed, linker removed
Fuc(a1-2)Gal(b1-3)GlcNAc = biological target: Fuc(a1-2)Gal(b1-3)GlcNAc
How it was run: (§1)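 The Consortium for Functional Glycomics database supplied 3228 glycan arrays, of which those lacking an available protein sequence were dropped. The binding signal, a within-array Z-score, was averaged across arrays of the same protein sequence and across linkers. Negative scores can be read as non-binding.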

[1] = biological target: Fuc(a1-2)Gal(b1-3)GlcNAc6S
How it was run: as §1

[2] = biological target: Fuc(a1-2)Gal(b1-3)[Fuc(a1-4)]GlcNAc
How it was run: as §1

[3] = biological target: Fuc(a1-2)Gal6S(b1-3)GlcNAc
How it was run: as §1

[4] = biological target: Fuc(a1-2)Gal6S(b1-3)GlcNAc6S
How it was run: as §1

[5] = biological target: Fuc(a1-2)[GalNAc(a1-3)]Gal(b1-3)GlcNAc(b1-3)GalNAc
How it was run: as §1

[6] = biological target: Fuc(a1-3)[Gal(b1-4)]GlcNAc6S
How it was run: as §1

[7] = biological target: Fuc(a1-3)[Gal3S(b1-4)]Glc
How it was run: as §1

[8] = biological target: Fuc(a1-3)[Gal3S(b1-4)]GlcNAc
How it was run: as §1

Gal(a1-3)Gal = biological target: Gal(a1-3)Gal
How it was run: as §1

[9] = biological target: Gal(a1-3)Gal(b1-3)GlcNAc(b1-2)Man
How it was run: as §1

Gal(b1-2)Gal = biological target: Gal(b1-2)Gal
How it was run: as §1

[10] = biological target: Gal(b1-3)GlcNAc(a1-3)Gal(b1-4)GlcNAc
How it was run: as §1

[11] = biological target: Gal(b1-3)GlcNAc(b1-2)[Gal(b1-3)GlcNAc(b1-6)]Man(a1-6)[Gal(b1-3)GlcNAc(b1-2)Man(a1-3)]Man(b1-4)GlcNAc(b1-4)GlcNAc
How it was run: as §1

[12] = biological target: Gal(b1-3)GlcNAc(b1-3)Gal(b1-4)Glc
How it was run: as §1

[13] = biological target: Gal(b1-3)GlcNAc(b1-3)Gal(b1-4)GlcNAc(b1-2)[Gal(b1-3)GlcNAc(b1-3)Gal(b1-4)GlcNAc(b1-6)]Man(a1-6)[Gal(b1-3)GlcNAc(b1-3)Gal(b1-4)GlcNAc(b1-2)Man(a1-3)]Man(b1-4)GlcNAc(b1-4)[Fuc(a1-6)]GlcNAc
How it was run: as §1

[14] = biological target: Gal(b1-4)GlcNAc(b1-2)Man(a1-3)[Gal(b1-4)GlcNAc(b1-2)Man(a1-6)][GlcNAc(b1-4)]Man(b1-4)GlcNAc(b1-4)[Fuc(a1-6)]GlcNAc
How it was run: as §1

[15] = biological target: Gal(b1-4)GlcNAc(b1-3)Gal(b1-4)GlcNAc(b1-3)Gal(b1-4)GlcNAc
How it was run: as §1

[16] = biological target: Gal(b1-4)GlcNAc(b1-3)Gal(b1-4)GlcNAc(b1-3)Gal(b1-4)GlcNAc(b1-3)Gal(b1-4)GlcNAc(b1-3)Gal(b1-4)GlcNAc(b1-2)Man(a1-3)[Gal(b1-4)GlcNAc(b1-3)Gal(b1-4)GlcNAc(b1-3)Gal(b1-4)GlcNAc(b1-3)Gal(b1-4)GlcNAc(b1-3)Gal(b1-4)GlcNAc(b1-2)Man(a1-6)]Man(b1-4)GlcNAc(b1-4)GlcNAc
How it was run: as §1

[17] = biological target: Gal(b1-4)GlcNAc(b1-6)Gal(b1-4)GlcNAc
How it was run: as §1

Gal6S(b1-3)GlcNAc = biological target: Gal6S(b1-3)GlcNAc
How it was run: as §1

GalNAc(b1-4)GlcNAc = biological target: GalNAc(b1-4)GlcNAc
How it was run: as §1

[18] = biological target: GalNAc(b1-4)GlcNAc(b1-2)Man
How it was run: as §1

B1: Pa IMPa (Pseudomonas aeruginosa), Q9I5W4 (protein)
chain: MSLSTTAFPSLQGENMSRSPIPRHRALLAGFCLAGALSAQAATQEEILDAALVSGDSSQLTDSHLVALRLQQQVERIRQTRTQLLDGLYQNLSQAYDPGAASMWVLPANPDNTLPFLIGDKGRVLASLSLEAGGRGLAYGTNVLTQLSGTNAAHAPLLKRAVQWLVNGDPGAATAKDFKVSVVGVDKTAALNGLKSAGLQPADAACNALTDASCASTSKLLVLGNGASAASLSATVRARLQAGLPILFVHTNGWNQSSTGQQILAGLGLQEGPYGGNYWDKDRVPSSRTRTRSVELGGAYGQDPALVQQIVDGSWRTDYDWSKCTSYVGRTTCDDVPGLSDFSKRVDVLKGALDAYNQKAQNLFALPGTTSLRLWLLWADAVRQNIRYPMDKAADTARFQETFVADAIVGYVREAGAAQKELGSYAGQRQQSMPVSGSEETLTLTLPSAQGFTAIGRMAAPGKRLSIRIEDAGQASLAVGLNTQRIGSTRLWNTRQYDRPRFLKSPDIKLQANQSVALVSPYGGLLQLVYSGATPGQTVTVKVTGAASQPFLDIQPGEDSSQAIADFIQALDADKADWLEIRSGSVEVHAKVEKVRGSIDKDYGGDVQRFIRELNEVFIDDAYTLAGFAIPNQAKTPAIQQECAARGWDCDSETLHKLPGTQHINVDQYAQCGGGCSGNPYDQTWGLNPRGWGESHELGHNLQVNRLKVYGGRSGEISNQIFPLHKDWRVLREFGQNLDDTRVNYRNAYNLIVAGRAEADPLAGVYKRLWEDPGTYALNGERMAFYTQWVHYWADLKNDPLQGWDIWTLLYLHQRQVDKSDWDANKAALGYGTYAQRPGNSGDASSTDGNDNLLLGLSWLTQRDQRPTFALWGIRTSAAAQAQVAAYGFAEQPAFFYANNRTNEYSTVKLLDMSQGSPAWPFP
- glycan array binding signal (z-score) (Fuc(a1-2)Gal(b1-3)GlcNAc): -0.318
- glycan array binding signal (z-score) [1]: -0.327
- glycan array binding signal (z-score) [2]: -0.558
- glycan array binding signal (z-score) [3]: 0.048
- glycan array binding signal (z-score) [4]: 2.91
- glycan array binding signal (z-score) [5]: -0.411
- glycan array binding signal (z-score) [6]: -0.132
- glycan array binding signal (z-score) [7]: -0.077
- glycan array binding signal (z-score) [8]: -0.278
- glycan array binding signal (z-score) (Gal(a1-3)Gal): 0.105
- glycan array binding signal (z-score) [9]: -0.472
- glycan array binding signal (z-score) (Gal(b1-2)Gal): 0.524
- glycan array binding signal (z-score) [10]: 1.27
- glycan array binding signal (z-score) [11]: -0.438
- glycan array binding signal (z-score) [12]: 0.215
- glycan array binding signal (z-score) [13]: 0.004
- glycan array binding signal (z-score) [14]: -0.448
- glycan array binding signal (z-score) [15]: -0.198
- glycan array binding signal (z-score) [16]: 10.7
- glycan array binding signal (z-score) [17]: -0.112
- glycan array binding signal (z-score) (Gal6S(b1-3)GlcNAc): 1.34
- glycan array binding signal (z-score) (GalNAc(b1-4)GlcNAc): -0.367
- glycan array binding signal (z-score) [18]: 0.357
